# A selection: hits, their analogues and other compounds. The true share with any hit is near 9.4%.
# ELG1 repair inh: inhibitors of ELG1-dependent DNA repair in HEK293T cells; Potency, µM (top dose mostly 46.1 µM), usual class: inhibitors; HEK293T ELG1-luciferase reporter, luminescence, 16 h; DNA damage induced by 5-fluorouridine; 2.3% of 330,000 active; AID 504467; further: nearly all actives have a fitted effect of over 55% in size
#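 HEK293T cells expressing luciferase-tagged ELG1 (2,000/well) received 5-Fluorouridine plus compound or DMSO for 16 hr at 37 °C. Luciferase was read by ONE-Glo luminescence after 30 min at room temperature.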
# Rab9 prom act: Rab9 promoter activation | Huh7 Rab9 promoter-luciferase reporter, luminescence, 24 h | Potency, µM (series often up to 9.22 µM), hits mostly activators | AID 485297 | 2.8% of 320,000 active; further: nearly all actives have a fitted effect of over 60% in size
#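 Huh7 reporter line, Rab9 promoter upstream of luciferase. Compound exposure 24 h at 37 °C in reduced-serum medium with 10% FBS. Read-out: luminescence.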
# ELG1 genotox: genotoxicity induction in ELG1-luciferase HEK293T cells; 1.3% of 330,000 active; Potency, µM (doses to about 46 µM), hits mostly activators; HEK293T ELG1-luciferase reporter, luminescence, 16 h; further: nearly all actives have a fitted effect of over 60% in size
#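 HEK293T cells expressing luciferase-tagged ELG1 were exposed to compound or DMSO vehicle for 16 hr at 37 °C and 5% CO2. Luciferase activity was then measured with ONE-Glo after 30 min at room temperature.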
# NPC1 promoter act: activates the NPC1 promoter; Huh7 NPC1 promoter luciferase reporter, 24 h; Potency, µM (top dose mostly 9.22 µM), hits mostly activators; 2.4% of 320,000 active; further: nearly all actives have a fitted effect of over 60% in size
#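 Readout is luciferase luminescence, reflecting NPC1 promoter activation in stably transfected Huh7 cells after 24 h compound exposure at 37 °C in reduced-serum medium with 10% FBS.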
# SMN2 splice up: SMN2 splice variant enhancement | HEK293 SMN2-luciferase splicing reporter, luminescence, 30-36 h | Potency, µM (highest dose often 46.1 µM), actives largely listed as activators | 2.8% of 210,000 active | AID 1458; further: nearly all actives have a fitted effect of over 55% in size
#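 qHTS luciferase splicing reporter: luminescence rises when SMN2 exon 7 is included in transfected HEK293 cells. Compound exposure lasted 30-36 h at 37C, with 4.5 mM final sodium butyrate as control, followed by a ONE-Glo read.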
# FLuc counter: inhibits or activates purified firefly luciferase, miR-21 counter-screen. P08659. purified FLuc, Km substrates, luminescence inhibition. Potency, µM (titrated, usually from 57.5 µM), actives largely listed as inhibitors. 6.9% of 360,000 active; further: nearly all actives have a fitted effect of over 55% in size
# Target sequence (P08659 whole entry, looked up): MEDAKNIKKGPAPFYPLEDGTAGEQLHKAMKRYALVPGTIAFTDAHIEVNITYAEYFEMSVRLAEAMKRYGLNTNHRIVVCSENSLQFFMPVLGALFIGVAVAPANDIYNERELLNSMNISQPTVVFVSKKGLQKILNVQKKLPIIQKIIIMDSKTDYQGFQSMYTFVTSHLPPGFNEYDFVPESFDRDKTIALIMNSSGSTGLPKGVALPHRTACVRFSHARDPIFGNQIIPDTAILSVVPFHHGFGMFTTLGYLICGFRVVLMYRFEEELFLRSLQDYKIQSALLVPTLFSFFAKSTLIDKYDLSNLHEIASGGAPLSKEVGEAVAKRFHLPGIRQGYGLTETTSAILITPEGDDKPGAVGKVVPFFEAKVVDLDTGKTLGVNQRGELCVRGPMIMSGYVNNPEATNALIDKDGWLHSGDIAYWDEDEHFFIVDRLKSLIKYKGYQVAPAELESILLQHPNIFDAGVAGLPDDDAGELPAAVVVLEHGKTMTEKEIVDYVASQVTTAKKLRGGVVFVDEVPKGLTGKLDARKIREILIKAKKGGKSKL
#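 Purified P. pyralis luciferase (10nM final) with 10uM D-luciferin and 10uM ATP (Km levels) in 50mM Tris acetate pH 7.5, 10mM Mg acetate, 0.01% Tween-20, 0.05% BSA; qHTS 6-point titration, ~60 µM downward; luminescence read.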
# Numbers stand for hits; i = inactive; ? = inconclusive; nt = no result given; [ ] = remark or other dose. The call rests on the fitted dose curve; in most records, active means well fitted curve in the direction sought with a large enough effect; inconclusive means small, poorly fitted or top-dose-only effect, or another doubt; inactive means no such curve, though single readings can be large; an effect the other way counts as inactive or inconclusive.
SMILES,ELG1 repair inh,Rab9 prom act,ELG1 genotox,NPC1 promoter act,SMN2 splice up,FLuc counter
Cn1ccnc1SCC(=O)c1ccc2ccccc2c1,?,1µM,?,2.24µM,?,8.49µM
O=C(COc1cccc(Cl)c1)Nc1nc(-c2ccc(S(=O)(=O)N3CCOCC3)cc2)cs1,23.1µM,i,i,i,i,i
COc1ccc(NC(=O)c2oc3ccccc3c2CSC)cc1S(=O)(=O)N1CCOCC1,i,nt,i,nt,nt,nt
COc1cccc(Nc2nnc(SCC3CCCCO3)s2)c1 (configuration not stated),?,i,i,i,i,12µM
O=C(OCC(=O)N1CCCCC1)c1cc2ccccc2cc1O,?,i,?,i,i,24µM
C=CCOC(=O)N[C@@H](Cc1ccccc1)/C(C(=O)OC)=C(\C)NCc1ccccc1,nt,nt,nt,nt,i,nt
Cc1ccc(Cl)cc1NS(=O)(=O)c1ccc2oc(=O)c3ncn(C)c3c2c1,nt,nt,nt,nt,nt,i
NC1=N[C@H](c2ccc(Cl)cc2)N(c2ccc(S(N)(=O)=O)cc2)C(N)=N1,nt,nt,nt,nt,i[9.22 µM],nt
Cc1ccc(C)c(N2CCN(C(=O)CN3C(=O)COc4ccc(S(=O)(=O)N5CCOCC5)cc43)CC2)c1,nt,nt,nt,nt,i,i
CC(C)(C)S(=O)(=O)Cc1nc(-c2ccc(Cl)c(Cl)c2)cs1,i,i,i,i,nt,?
CCOC(=O)N1CCC(NS(=O)(=O)c2ccc(C)cc2)CC1,?,i,i,i,nt,i
Cc1nc2ccccc2c(=O)n1/N=C/c1ccccc1Cl,?,?,?,?,nt,10.7µM
COc1ccc(C(=O)NC(=S)NNC(=O)c2ccccc2O)cc1,i,i,i,i,nt,21µM
O=C(c1ccco1)N1N=C(c2ccc(Cl)cc2)CC1c1ccco1 (configuration not stated),i,i,i,i,nt,?
c1ccc(-c2ccc(-c3nc(-c4cccnc4)no3)cc2)cc1,?,?,2.31µM,1.26µM,12.6µM,1.35µM
COc1ccc(NC(=O)c2cc(-c3ccccc3Cl)no2)cc1,i,i,i,i,i,9.5µM
CCCCC(CC)CNC(=O)C(=O)c1ccccc1NC(C)=O (configuration not stated),i,i,i,i,i,i
CCOC(=O)N1CCC(NC(=O)c2ccc3c(c2)N(Cc2cc(C)ccc2C)C(=O)c2ccccc2S3(=O)=O)CC1,nt,nt,nt,nt,i,i
COC(=O)c1ccc(COc2cc(O)c3c(c2)OC(C)(C)CC3=O)cc1,i,?,i,i,i,15.1µM
Cn1/c(=N\NC(=O)c2ccccc2Cl)sc2ccccc21,?,?,i,?,?,16.9µM
COc1cccc(NC(=O)CN(C)C(=O)c2cc(-c3ccc(C)o3)nc3ccccc23)c1,6.51µM,i,i,i,nt,10.7µM
O=C(Oc1ccccc1)N1CCC2(CC1)CCN(c1ccccn1)CC2,nt,nt,nt,nt,i,nt
CCOC(=O)c1ccc(NC(=O)c2oc3c(c2C)-c2nn(Cc4ccccc4Cl)cc2CC3)cc1,nt,nt,nt,nt,nt,i
O=C(CSc1ncc2c(n1)-c1cc(Cl)ccc1N(Cc1ccccc1F)S2(=O)=O)Nc1cccc(C(F)(F)F)c1,nt,nt,nt,nt,nt,i
COC(=O)CC(=O)CSc1nc2c(cc1C#N)CCCCC2,?,?,?,i,?,5.4µM
SMILES,ELG1 repair inh,Rab9 prom act,ELG1 genotox,NPC1 promoter act,SMN2 splice up,FLuc counter
CCOC(=O)c1sc2ccccc2c1S(=O)(=O)Nc1ccc(CC)cc1,nt,nt,nt,nt,nt,i
CC(C)(C)c1ccc(C(=O)NCCc2csc3nc(-c4ccccc4F)nn23)cc1,nt,nt,nt,nt,nt,12µM
O=C1CCOc2cc(OCc3ccccc3)ccc21,?,1µM,10.3µM,1µM,2.24µM,1.51µM
CC(=O)N1CCc2cc(S(=O)(=O)NC(CC(C)C)C(=O)Nc3ccc4c(c3)OCCO4)ccc21 (configuration not stated),i,i,?,i,?,i
O=C1NC(=Nc2ccccc2)S/C1=C\C=C\c1ccco1,?,i,?,i,14.1µM,19µM
O=C(COC(=O)c1cccnc1Cl)c1ccc2c(c1)OCCO2,?,4.5µM,i,i,i,0.11µM
Oc1ccc(-c2nc3ccc4ccccc4c3c3c2CCC3)cc1O,?,i,i,i,i[1.84 µM],23.9µM
Fc1ccccc1N1CCN(c2ncnc3onc(-c4cccc(Cl)c4)c23)CC1,nt,nt,nt,nt,i,i
COc1ccc(Cc2noc(CN3CCCC(C(=O)c4cccs4)C3)n2)cc1OC (configuration not stated),18.3µM,i,i,i,nt,i
CC(=O)NCCc1nc2cc(NC(=O)COc3ccc(C)cc3)ccc2n1C,i,i,i,i,nt,i
Cc1ccc(S(=O)(=O)N2CCN(Cc3ccc4c(c3)OCO4)CC2)cc1,nt,nt,nt,nt,i,i
CCCCCc1ccc(OCCCC[n+]2ccc(C)cc2)c(CCCCC)c1,15µM,i,i,i,nt,i
CCC(/C=C1\Sc2ccc(OC)cc2N1CC)=C\c1sc2ccc(OC)cc2[n+]1CCCS(=O)(=O)[O-],?,i,i,i,nt,?
O=C(Nc1ccccc1O)c1ccc(NC(=O)C2CC2)cc1,?,2.82µM,20.6µM,3.55µM,nt,12µM
CCOc1ccc(/C=N/NC(=O)c2cc(-c3ccco3)nc3ccccc23)cc1,i,i,i,i,?,?
CC(C)(C)NC(=O)Nc1ccc(Br)cc1,?,2.5µM,?,?,nt,15µM
Nc1nc(-c2ccccn2)nc(N)c1Cc1c(F)cccc1Cl,?,i,i,i,i,26.9µM
O=C(N/N=C/c1ccc(OC(=O)c2ccccc2Br)cc1)c1ccccn1,i,i,i,i,nt,i
O=C(Nc1ccc(F)cc1F)c1ccc2c(c1)OCCO2,?,0.631µM,?,0.501µM,nt,4.78µM
COc1ccc(-c2csc(NC(=O)CSc3nc(C)nc4sc(C(=O)O)c(C)c34)n2)cc1,i,i,i,i,nt,26.9µM

# Screening results as filed in PubChem BioAssay.
